We go through 86 sequences from PMC10668032, “Altered binding affinity of SIX1-Q177R correlates with enhanced WNT5A and WNT pathway effector expression in Wilms tumor”.

Over roughly 33,000 sequences, “e-score” has its median near -0.05; the highest 2% begin near 0.38. This excerpt belongs to a sample that is enriched for the highest values.

This test concerns the target T1, SIX1-Q177R homeodomain (human, UniProt Q15475 108-198, Q177R).
T1 sequence: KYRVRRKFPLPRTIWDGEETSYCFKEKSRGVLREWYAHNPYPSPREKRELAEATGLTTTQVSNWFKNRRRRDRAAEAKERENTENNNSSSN
Kind of test: universal protein binding microarray; Universal all-10-mer PBM (8x60K, AMADID 030236), 300 nM GST-tagged protein, Alexa Fluor 488 anti-GST; buffer, salt, pH and temperature not stated (as in Berger); high values mean tight binding. The following applies: protein: ivt; tags: N-terminal GST; dsDNA, one strand shown. Summed up:
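Homeodomains carrying a GST tag were produced by in vitro transcription/translation, then quantified by anti-GST western blot against a recombinant GST standard curve. Duplicate applications at 300 nM final concentration were made to universal 'all 10-mer' protein binding microarrays in 8×60K format. The Universal PBM Analysis Suite was used to express binding as 8-mer E-scores.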
On to AGGGAGTG, for which the binding signal was 0.163 ± 0.00586 E-score.
Next, GCGTACCC: 0.237 ± 0.0376 E-score; ATGTGGTG: 0.271 ± 0.0248 E-score; GGTCGAAC: 0.22817 ± 0.00017 E-score.
Turning to ATGATCCC, the binding signal stood at 0.251 ± 0.0242 E-score.
The result for CGACACCA reads 0.488 ± 0.00517 E-score; that for GCACACCA, 0.401 ± 0.0217 E-score; that for ACCCGGGA, 0.192 ± 0.0367 E-score.
The result for ACACACAA reads 0.244 ± 0.0667 E-score; that for CCCCCCGA, 0.314 ± 0.0156 E-score; that for CACCTCAG, 0.26 ± 0.0094 E-score.
Regarding CCCCCGTA, the binding signal stood at 0.155 ± 0.0244 E-score.
Take CGTTACAC: the binding signal was 0.424 ± 0.0188 E-score.
As to ACACCCGT, the binding signal came out at 0.4709 ± 0.00247 E-score.
With CTGTGTAA, the binding signal is 0.153 ± 0.011 E-score.
As to CACCTTCC, the binding signal was found to be 0.307 ± 0.017 E-score.
As for AACACGCC, the binding signal came out at 0.366 ± 0.013 E-score.
Next, ACCCGAAC: 0.173 ± 0.0027 E-score; ATTCACTC: 0.151 ± 0.0349 E-score; AATGATAC: 0.212 ± 0.0688 E-score.
For the sequence ACACGTTC, the binding signal turned out to be 0.276 ± 0.0481 E-score.
Next, AAAACACT: 0.301 ± 0.0568 E-score.
The result for GGGTCACA reads 0.202 ± 0.0391 E-score.
As for CAACTACA, the binding signal is 0.2474 ± 0.00148 E-score.
CTATAACA: the binding signal turned out to be 0.228 ± 0.0138 E-score.
The result for GGTGCCAA reads 0.187 ± 0.0523 E-score; that for ATAAGGTG, 0.217 ± 0.0216 E-score.
Take ACGACTCC: the binding signal was determined as 0.309 ± 0.0346 E-score.
Next, GTGAGCAC: 0.159 ± 0.0143 E-score; GTGTAGAA: 0.427 ± 0.0121 E-score; CACACGGC: 0.161 ± 0.0205 E-score.
Turning to ACACGTAA, the binding signal turned out to be 0.323 ± 0.00431 E-score.
Take ATTGACCC: the binding signal was 0.167 ± 0.0261 E-score.
For TGTCAAAA, the binding signal worked out at 0.198 ± 0.0336 E-score.
For CACCTGAA, the binding signal amounted to 0.2354 ± 0.0017 E-score.
For the sequence CCGGGTAG, the binding signal worked out at 0.169 ± 0.0152 E-score.
Next, CCACTTGC: 0.163 ± 0.00866 E-score.
For ACCCCAGA, the binding signal is 0.201 ± 0.039 E-score.
For the sequence CCTACCCG, the binding signal worked out at 0.183 ± 0.0228 E-score.
In the case of TGTGCACA, the binding signal is 0.21 ± 0.0348 E-score.
In the case of GAGGATAC, the binding signal was 0.235 ± 0.0473 E-score.
As for CCGTGATC, the binding signal came out at 0.165 ± 0.0407 E-score.
Take GAGGTGCA: the binding signal was 0.192 ± 0.0287 E-score.
In the case of GCGGTCGA, the binding signal was found to be 0.152 ± 0.00747 E-score.
CACCTACA: the binding signal came out at 0.41 ± 0.00505 E-score.
On to ACGGTGCT, for which the binding signal came to 0.179 ± 0.0133 E-score.
For GTCCACAC, the binding signal is 0.211 ± 0.0298 E-score.
Next, GCGTATCC: 0.176 ± 0.00656 E-score; CACCGTCA: 0.209 ± 0.0101 E-score.
For GCTGATAC, the binding signal was found to be 0.243 ± 0.0143 E-score.
Take GGAGTCGA: the binding signal is 0.227 ± 0.0424 E-score.
Take CTAACCCC: the binding signal was 0.223 ± 0.0193 E-score.
Consider CGCGACAC, for which the binding signal was 0.4355 ± 0.00314 E-score.
Take CGAGTATC: the binding signal amounted to 0.158 ± 0.0391 E-score.
On to AGTGACAC, for which the binding signal is 0.469 ± 0.00575 E-score.
With AGATACCC, the binding signal amounted to 0.278 ± 0.0188 E-score.
AGGGGTCA: the binding signal came out at 0.28 ± 0.00906 E-score.
Take CACCGCGA: the binding signal stood at 0.238 ± 0.0133 E-score.
As for ACACTATA, the binding signal is 0.322 ± 0.0287 E-score.
With GGGTATCA, the binding signal amounted to 0.3904 ± 0.00193 E-score.
CCACACCA: the binding signal came out at 0.393 ± 0.0307 E-score.
Turning to ACCGGGGG, the binding signal came out at 0.238 ± 0.00986 E-score.
With CGATCACG, the binding signal was 0.173 ± 0.0459 E-score.
Next, GGGTCTCA: 0.162 ± 0.0232 E-score; GTAGTGAC: 0.26 ± 0.0183 E-score; GTGTAGCA: 0.425 ± 0.0131 E-score.
Next, CCGTGTCG: 0.441 ± 0.0221 E-score; CACCGTGG: 0.333 ± 0.0206 E-score.
Regarding ACCCACCC, the binding signal amounted to 0.276 ± 0.0223 E-score.
As for ATAGTACA, the binding signal came to 0.312 ± 0.0122 E-score.
Take CACTAGGC: the binding signal worked out at 0.221 ± 0.00293 E-score.
Next, GACACGGC: 0.427 ± 0.0135 E-score.
For the sequence AACGACAC, the binding signal stood at 0.4466 ± 0.00332 E-score.
Take CCATGGAA: the binding signal was 0.156 ± 0.015 E-score.
On to ACTAGGAG, for which the binding signal worked out at 0.219 ± 0.0299 E-score.
Take AACCTACA: the binding signal was 0.192 ± 0.0148 E-score.
As to AACACCAC, the binding signal amounted to 0.4833 ± 0.00244 E-score.
As to ACTCCATA, the binding signal was 0.2012 ± 0.000827 E-score.
For GCACCCGA, the binding signal turned out to be 0.235 ± 0.00309 E-score.
Consider ACACTCCC, for which the binding signal came to 0.404 ± 0.00738 E-score.
Take TGTTAACA: the binding signal was determined as 0.389 ± 0.043 E-score.
In the case of CAGGGGTA, the binding signal was determined as 0.234 ± 0.0165 E-score.
As for AGGCGACA, the binding signal is 0.25 ± 0.0166 E-score.
With ATCGTGTA, the binding signal was determined as 0.403 ± 0.0236 E-score.
In the case of ATCGAGGG, the binding signal came out at 0.167 ± 0.00486 E-score.
Consider ATACACCA, for which the binding signal is 0.47 ± 0.0019 E-score.
